40 compounds from PubChem BioAssay (Tox21) can be followed below.

SMILES strings stand for the structures. Inconclusive results are not listed. Unmarked numbers belong to inactive results. Activity calls are given as the source filed them. Calls follow the shape of the dose curve; as a rule, active = well fitted cell-killing curve with a large enough effect in the repeat runs; inconclusive = weak or mixed curves, or effect the other way; inactive = flat fitted curve, though single readings scatter.
% is scaled to controls: 0 for no effect and ±100 for the full control effect.

The assay is described as follows: cAMP Responsive Elements (CRE) small molecule agonists, cell-based qHTS assay: qHTS cell viability counter screen (AID 2060914). Also: nearly all actives have a fitted effect of over 50% in size. Particulars: CRE-bla HEK293T viability, CellTiter-Glo luminescence, 5 h; series mostly up to 92.4 µM; activity change, negative = cytotoxicity: at the top concentration. An excerpt:
National Center for Advancing Translational Sciences [NCATS]
Division of Preclinical Innovation [DPI]
U.S. Environmental Protection Agency [EPA]
National Institutes of Environmental Health Sciences [NIEHS]
National Toxicology Program [NTP]
U.S. Food and Drug Administration [FDA]
CREB (cyclic-AMP Responsive Element Binding Protein) is a cellular transcription factor. It binds to certain DNA sequences called cAMP Responsive Elements (CRE) and regulates the transcription of the genes. […] This cell line can be used to find agonists/antagonists of the cyclic AMP signaling pathway. The activation of the report gene under culture conditions can be detected by fluorescence intensity. This cell line has been used to screen the Tox21 10K compound library to identify agonists that induce oxidative stress. The cytotoxicity of the Tox21 compound library against the CRE-bla cell line was tested in parallel by measuring the cell viability using CellTiter-Glo assay (Promega, Madison, WI) in the same wells.
Tox21 Assay Protocol Summary:
CRE-bla Hek 293T cells were suspended in assay medium (DMEM containing 10% dialyzed FBS, 0.1 mM NEAA, 1 mM sodium pyruvate and 25 mM HEPES) and dispensed at 2,000 cells/5 uL /well into 1536-well black wall/clear bottom plates using a Multidrop Combi (ThermoFisher Scientific, Waltham, MA) dispenser. After the assay plates were incubated at 37 C/5% CO2 for 18 hrs, 23 nL of compounds dissolved in DMSO, positive controls or DMSO only was transferred to the assay plate by a pintool workstation (Kalypsys, San Diego, CA). After the plates were incubated at 37 C/5% CO2 for 3 hrs, 1 uL of LiveBLAzer B/G FRET substrate (Invitrogen, Carlsbad, CA) was added to each well using Bioraptr Flying Reagent Dispenser (FRD, Aurora Discovery, San Diego, CA). The plates were incubated at room temperature for 2 h, then fluorescence intensities were measured using an Envision plate reader (PerkinElmer, Shelton, CT) at Excitation 405nm, Emission 460nm and 530nm. The % activity was determined from the ratio of 460nm/530nm. For cell viability readout that measures cytotoxicity, 4 uL /well of CellTiter-Glo reagent was added into the assay plates using Bioraptr FRD. After 30 min incubation at room temperature, the luminescence intensity in the assay plates was measured using a ViewLux (PerkinElmer, Shelton, CT) plate reader.
On the technique in general: qHTS replaces the single test concentration by a dilution series.
With `COc1cc(N)c(Cl)cc1C(=O)NC1CN2CCC1CC2` (stereo not given), the “activity change, negative = cytotoxicity” value is 5.1% [at 42.5 µM].
In the case of `C1CC2OC2CC1C1CO1` (stereo not given), the Potency entry was “inactive”.
As to `Oc1ccccc1Cl`, the Potency result is “inactive”.
For `O=C(O)c1cc(Oc2ccc(C(F)(F)F)cc2Cl)ccc1[N+](=O)[O-]`, the Potency result was “inactive”.
With `C1=Cc2cccc3cccc1c23`, the Potency entry was “inactive”.
On to `Oc1cc(Cl)c(Cl)c(Cl)c1Cl`, for which the “activity change, negative = cytotoxicity” value is -18.2%.
As to `C#CC(C)(C)NC(=O)c1cc(Cl)cc(Cl)c1`, the Potency entry was “inactive”.
Take `FC(Cl)(Cl)Cl`: the “activity change, negative = cytotoxicity” value was -3.42%.
On the same count and under the same terms, for `CCOP(=O)(N=C1SCCS1)OCC` the value was 8.21%.
On to `C[C@H]1C(=O)O[C@@H]2CCN3CC=C(COC(=O)[C@](C)(O)[C@]1(C)O)[C@H]23`, for which the Potency result is “inactive”.
Take `CCN(CC)C(=O)/C(Cl)=C(\C)OP(=O)(OC)OC`: the “activity change, negative = cytotoxicity” value is -3.52%.
As for `CCCCCOC(=O)c1ccccc1C(=O)OCCCCC`, the Potency result is “inactive”.
With `COP(=O)(OC)C(O)C(Cl)(Cl)Cl` (stereo not given), the Potency entry was “inactive”.
In the case of `COC1=CC(=O)O[C@@H](/C=C/c2ccc3c(c2)OCO3)C1`, the “activity change, negative = cytotoxicity” value was 7.99%.
On the same count and under the same terms, next, `Nc1cc2c3c(c1)C(c1ccccc1)=N[C@@H](NC(=O)c1cccnc1)C(=O)N3CC2`: -4.02%.
In the case of `c1ccc2c(c1)Oc1ccccc1O2`, the Potency result is “inactive”.
Same read-out and setting: for `Cc1cc(Cl)ccc1O` the value was “inactive”.
As to `CSC1=N[C@@](C)(c2ccccc2)C(=O)N1Nc1ccccc1`, the “activity change, negative = cytotoxicity” value was -2.93%.
For `CC(C)(C)C(=O)CCl`, the “activity change, negative = cytotoxicity” value was -3.04%.
Take `Nc1ccccc1C(=O)OC/C=C/c1ccccc1`: the “activity change, negative = cytotoxicity” value was -8.28%.
For the compound `Clc1ccc(C2(Cn3cncn3)OCCO2)c(Cl)c1`, the “activity change, negative = cytotoxicity” value is 12.8%.
Take `CC(C)N(C(=O)SCC(Cl)=C(Cl)Cl)C(C)C`: the Potency entry was “inactive”.
In the case of `NNc1ccccc1`, the Potency entry was “inactive”.
In the case of `Cc1ccc(N=CN(C)C=Nc2ccc(C)cc2C)c(C)c1`, the Potency entry was “inactive”.
In the case of `Nc1ccccc1C(=O)OCC(O)CO` (stereo not given), the “activity change, negative = cytotoxicity” value was -13% [at 42.5 µM].
On to `CC(CCc1ccccc1)NC(C)C(O)c1ccc(O)cc1` (stereo not given), for which the “activity change, negative = cytotoxicity” value is -8.42% [at 42.5 µM].
For the compound `O.O.O.O=C([O-])[C@H]([O-])[C@@H]([O-])C(=O)[O-].O=C([O-])[C@H]([O-])[C@@H]([O-])C(=O)[O-].[K+].[K+].[Sb+3].[Sb+3]`, the “activity change, negative = cytotoxicity” value is -8.2%.
On the same count and under the same terms, for `CCCC(Cn1cncn1)c1ccc(Cl)cc1Cl` (stereo not given) the value was -3.94%; for `COc1ccc(C(=O)c2c(C)n(CCN3CCOCC3)c3ccccc23)cc1`, 9.54% [at 42.5 µM].
As for `Cc1ccc(N)c(N)c1`, the Potency entry was “inactive”.
Consider `Oc1cccc(Cl)c1Cl`, for which the “activity change, negative = cytotoxicity” value was -1.88%.
With `CC(C)c1ccc(CO)cc1`, the Potency entry is “inactive”.
As for `CCC(C)c1cccc(C(C)CC)c1O` (stereo not given), the “activity change, negative = cytotoxicity” value is -10.1%.
In the case of `CCCN(CCC)c1c([N+](=O)[O-])cc(S(C)(=O)=O)cc1[N+](=O)[O-]`, the “activity change, negative = cytotoxicity” value is -2.48%.
`CNC(=O)Oc1cccc2ccccc12`: the Potency result is “inactive”.
`CC(C)(C1CCC(O)CC1)C1CCC(O)CC1` (stereo not given): the “activity change, negative = cytotoxicity” value was -2.84%.
For the compound `BrCC(Br)C1CCC(Br)C(Br)C1` (stereo not given), the “activity change, negative = cytotoxicity” value was -17%.
Regarding `CC(C)CON=O`, the Potency entry is “inactive”.
Regarding `O=NN1CCNCC1`, the “activity change, negative = cytotoxicity” value was 1.18%.
As for `COCC(C)N(C(=O)CCl)c1c(C)csc1C` (stereo not given), the “activity change, negative = cytotoxicity” value was -10.9%.
